The values that follow come from PubChem BioAssay.

Test [1] can be described thus: stimulators of nuclear beta-catenin in C2C12, primary screen, imaging, WNT3A-conditioned medium, mouse C2C12, NPC library (AID 1117326; in the data active means nuclear beta-catenin stimulation mostly above about 4.2%, no sharp cut-off; inactive means mostly below about 10%). The following applies: stronger effect = higher value.
Test [2] can be described thus: stimulators of insulin release from INS-1E, primary screen, cell-based, 5 mM glucose, NPC library (AID 1117329;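 active means compound raises insulin release from rat beta cells at 5 mM glucose, no numeric limit stated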). The following applies: rat INS-1E insulin secretion, at 10 µM, stronger effect = higher value.
Test [3] is described as follows: growth inhibition of GSK3B-pretreated HCT116 cells – cell-based, CellTiter-Glo, 0.2 to 20 µM (AID 1117336;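 active means compounds lowering colon cancer cell viability after pretreatment blocking the GSK3B kinase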). The following applies: HCT116 viability after GSK3B inhibitor, at 20 µM, stronger effect = higher value.
Test [4] can be described thus: inhibition of endothelial tube formation, primary screen, imaging, VEGF stimulated, CD31 staining, tube area, NPC library (AID 1117340;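 active means compound that reduces growth-factor-driven endothelial tube area in a mixed cell culture, no cutoff stated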). The settings on record: VEGF-stimulated ADSC/ECFC co-culture, at 10 µM, stronger effect = higher value.
A short description of test [5]: glucagon-like peptide 1 release enhancers, primary assay, NCI-H716 cell line, NPC library (AID 1117341;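 active means compound raises GLP1 secretion from the human gut endocrine cells, with no numeric limit stated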). The following applies: NCI-H716 cells, at 10 µM, stronger effect = higher value.
Test [6] can be described thus: HCT116 colon cancer cell growth inhibition, primary screen, CellTiter-Glo luminescence, NPC library (AID 1117342;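 active means compounds that lower survival of HCT116 colon cancer cells in the luminescence readout, no numeric limit stated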). The settings on record: at 20 µM (top of the series). (Cellular ATP, detected with luciferase, serves as a proxy for viable cell number.)
A short description of test [7]: CellTiter-Glo luminescent readout of SW480 viability loss, NPC library primary (AID 1117343;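 active means compounds that lower viability of the colon cancer cells in the luminescence readout, with no numeric limit stated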). The settings on record: CellTiter-Glo luminescence; at 20 µM (top of the series) unless noted.
Test [8] is described as follows: decreased DLD-1 cellular survival, CellTiter-Glo luminescent readout, NPC compound collection, primary HTS (AID 1117346;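 active means compounds that lower survival of DLD-1 colon cancer cells in the luminescence readout, no cutoff given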). The following applies: DLD-1 viability, CellTiter-Glo luminescence; at 20 µM (top of the series).
Test [9] can be described thus: differential killing of epithelial or mesenchymal cells, primary screen, imaging, PC-3E GFP, TEM4-18 mCherry, co-culture (AID 1345086;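 active means compounds killing one labelled cell type while sparing the other, by normalised counts and ratio limits, not self-fluorescent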;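 on all read-outs here: cells exposed to compound for 72 h before imaging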;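 on red/green cell ratio (normalised): normalised mesenchymal count divided by normalised epithelial count so high means epithelial killing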). The settings on record: imaging cell counts, at 1 µM; for red/green cell ratio (normalised): actives lie on both sides, counts scaled to control wells, 1 = unselective.
Test [10] is described as follows: sensitizers of A549 cells to miR-34 induction, primary screen, imaging, A549 dox-inducible miR-34, nuclei and caspase counts (AID 1347080). The following applies: A549 miR-34 inducible, Hoechst nuclei count, 48 h.
Test [11] has as its target NAD(+) hydrolase SARM1 (Homo sapiens) (UniProt Q6SZW1). Nature of the test: SARM1 TIR NADase inhibitors, cell lysate, NAD-Glo luminescence (AID 1508614;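 active means compound whose remaining NAD level is above about 45 nM, limit read from the data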). The settings on record: SAM-TIR HEK293T lysate NADase, at 1 µM, stronger effect = higher value.
The nature of test [12]: liver-stage malaria parasite growth inhibition, primary screen, cell-based, HepG2, luciferase luminescence, HepG2 viability (AID 624349; in the data active means parasite load remaining mostly below about 12%, no sharp cut-off; inactive means mostly above about 10%;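 further: 100% = mean of DMSO negative control wells on the same plate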). The settings on record: P. berghei liver stage in HepG2, luciferase luminescence, concentration not given here; parasite load remaining: stronger effect = lower value; viability: measured here: HepG2 viability without parasites.
A short description of test [13]: survival rescue of mitochondrial mutant cells in low glucose, primary screen, MELAS cybrids, Rieske KO mouse fibroblasts, CellTiter-Glo (AID 1508586;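 active means mean z-score across replicates of 1.96 or higher in either the MELAS or the Rieske mutant cell line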;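 further: z relative to plate mean and SD of compound and empty wells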).
Test [14] can be described thus: hESC survival regulators, cell-based (AID 493140; call rule not given here;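 further: cells exposed to compounds for four days before counting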). The settings on record: human embryonic stem cell survival screen; stronger effect = higher value.
[15] abbreviates: measured here: epithelial PC-3E GFP cell survival.
Setting [16] is: measured here: mesenchymal TEM4-18 mCherry cell survival.
Setting [17] is: stronger effect = lower value, cell number ratio, induced over uninduced.
The mark [18] stands for this setting: measured here: relative caspase fold change +Dox/-Dox.
[19] abbreviates: measured here: total cells with miR-34 induction, stronger effect = lower value.
Setting [20] is: measured here: total cells without miR-34 induction.
The mark [21] stands for this setting: MELAS cybrid survival, CellTiter-Glo 48 h, stronger effect = higher value.
[22] abbreviates: Rieske KO mouse fibroblast survival, CellTiter-Glo 72 h.

“And” between values parts separate entries of the source, which are not always exact repeats. Equal entries are not always repeated. The source made the active and inactive calls.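 How the source made its calls, unless noted: active means compounds whose cell count with miR-34 switched on is under 0.7 times the count with it off; inactive means the rest.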

Sequence of NAD(+) hydrolase SARM1 (Homo sapiens) (Q6SZW1 whole entry, looked up): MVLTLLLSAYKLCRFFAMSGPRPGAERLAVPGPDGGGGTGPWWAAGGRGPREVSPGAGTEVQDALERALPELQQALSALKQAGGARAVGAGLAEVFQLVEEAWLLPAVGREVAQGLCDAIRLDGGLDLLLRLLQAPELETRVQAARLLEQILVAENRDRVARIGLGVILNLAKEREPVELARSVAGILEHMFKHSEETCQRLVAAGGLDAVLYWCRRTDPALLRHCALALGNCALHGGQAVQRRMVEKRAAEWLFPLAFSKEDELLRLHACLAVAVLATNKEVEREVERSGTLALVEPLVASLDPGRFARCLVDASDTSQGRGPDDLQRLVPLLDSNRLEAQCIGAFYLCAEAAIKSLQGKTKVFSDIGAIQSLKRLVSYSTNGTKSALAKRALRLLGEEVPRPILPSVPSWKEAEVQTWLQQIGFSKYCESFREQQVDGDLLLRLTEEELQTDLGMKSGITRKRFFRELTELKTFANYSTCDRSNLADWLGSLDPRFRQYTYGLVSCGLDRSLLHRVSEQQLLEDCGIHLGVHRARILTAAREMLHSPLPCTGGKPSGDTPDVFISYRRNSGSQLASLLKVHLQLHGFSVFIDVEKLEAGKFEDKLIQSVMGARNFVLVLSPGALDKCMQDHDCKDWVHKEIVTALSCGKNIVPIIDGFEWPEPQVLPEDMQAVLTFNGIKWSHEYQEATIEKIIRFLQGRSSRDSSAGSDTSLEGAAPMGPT

Take `COc1ccc(Cc2cnc(N)nc2N)cc1OC`: the nuclear beta-catenin stimulation in test [1] (at 10 µM) is -0.5% (inactive); in test [1] (stimulation, at 2 µM), -0.6%. For the same compound, in test [2], the insulin secretion stimulation was 0.9% (inactive). The viability decrease in test [3] is -3.05% (inactive). The tube area decrease in test [4] is -28.9% (inactive). The GLP1 secretion stimulation in [5] is 2.9% (inactive). The inhibition of viability in [6] was -12.4% (inactive). In addition, the figures for the viability decrease (inhibition) in test [7] and in test [8] were 6.9% (inactive) and -5.4% (inactive), respectively. Also, in test [9], the red/green cell ratio (normalised) is 1.2 (inactive). Moreover, the normalised cell number worked out at 1.03 in test [9] (setting [15]) and 1.23 in test [9] (setting [16]). The fold change in test [10] (setting [17]) was 1.04 (inactive); in test [10] (setting [18]) it was 0.896. Further, the results for the cell count in [10] (setting [19]) and in test [10] (setting [20]) were 9080 and 8710, respectively. In addition, the remaining NAD in test [11] is 10 nM (inactive).

Regarding `O=C1OC(CN2CCOCC2)CN1/N=C/c1ccc([N+](=O)[O-])o1` (stereo unspecified), in test [12], the parasite load remaining was 37.8% (inactive). Further, the viability (commonly a read-out of living cells in per cent, often relative to untreated cells) in test [12] was 89.8%. In addition, the nuclear beta-catenin stimulation in test [1] (at 10 µM) was 1.3% (inactive); in test [1] (stimulation, at 2 µM), 3.6%. In addition, the insulin secretion stimulation in test [2] is -1.4% (inactive). Moreover, the viability decrease in test [3] was 31.8% (inactive). Further, the tube area decrease in test [4] is -4.4% (inactive). Besides, the GLP1 secretion stimulation in test [5] is -0.3% (inactive). In test [6], the inhibition of viability was 24.6% (inactive). Moreover, the viability decrease (inhibition) in [7] is 22% (inactive); in [8] it was -32.5% (inactive). Further, in [9], the red/green cell ratio (normalised) is 1.05 (inactive). In addition, the normalised cell number in [9] (setting [15]) was determined as 1.05; in test [9] (setting [16]), 1.1. Moreover, the fold change in test [10] (setting [17]) was 0.949 (inactive) and 0.857 (inactive); in test [10] (setting [18]) it was 0.904 and 1.34. The cell count in [10] (setting [19]) was 8490 and 8240; in test [10] (setting [20]) it was 8940 and 9610. In addition, the z-score in test [13] (setting [21]) is -1.3 (inactive); in [13] (setting [22]), -1.11. Moreover, in test [11], the remaining NAD was 10 nM (inactive).

Regarding `CN(C/C=C/c1ccccc1)Cc1cccc2ccccc12`, the survival in test [14] is 21.7 (inactive). The parasite load remaining in test [12] was 71.6% (inactive). In test [12], the viability came to 71.3%. Moreover, the nuclear beta-catenin stimulation was 2.1% (inactive) in test [1] (at 10 µM) and 1.8% in test [1] (stimulation, at 2 µM). Besides, the insulin secretion stimulation in [2] is 14.3% (inactive). In test [3], the viability decrease was 86.7% (active). Moreover, the tube area decrease in test [4] was -3.5% (inactive). In addition, the GLP1 secretion stimulation in test [5] was 0.7% (inactive). In addition, in test [6], the inhibition of viability is 85.3% (active). Besides, the viability decrease (inhibition) in [7] is 95.4% (active); in test [8], 74.5% (active). Besides, in test [9], the red/green cell ratio (normalised) was 1.01 (inactive). Moreover, the figures for the normalised cell number in test [9] (setting [15]) and in test [9] (setting [16]) were 1.19 and 1.2, respectively. The fold change in test [10] (setting [17]) was 0.954 (inactive); in test [10] (setting [18]) it was 0.94. In addition, the cell count was 8810 in [10] (setting [19]) and 9230 in test [10] (setting [20]). Also, the values for the z-score in [13] (setting [21]) and in test [13] (setting [22]) were -0.0397 (inactive) and -0.28, respectively. In addition, the remaining NAD in [11] was 10 nM (inactive).

As for `C[C@H](O)C(=O)Nc1c(I)c(C(=O)NC(CO)CO)c(I)c(C(=O)NC(CO)CO)c1I`, the survival in test [14] is 3.75 (inactive). Further, the parasite load remaining in test [12] is 99% (inactive). For the same compound, the viability in [12] worked out at 105%. Besides, the nuclear beta-catenin stimulation was -2.7% (inactive) in test [1] (at 10 µM) and 2.4% in test [1] (stimulation, at 2 µM). Further, the insulin secretion stimulation in test [2] is 3.4% (inactive). Besides, the viability decrease in [3] is 0.8% (inactive). In addition, the tube area decrease in test [4] was -18.2% (inactive). The GLP1 secretion stimulation in [5] is 0.1% (inactive). In addition, the inhibition of viability in [6] is -1.3% (inactive). For the same compound, the viability decrease (inhibition) is 15% (inactive) in test [7] and -3.1% (inactive) in test [8]. Further, in test [9], the red/green cell ratio (normalised) is 1.21 (inactive). Besides, the normalised cell number was determined as 0.98 in test [9] (setting [15]) and 1.18 in test [9] (setting [16]). The fold change in test [10] (setting [17]) was 0.849 (inactive); in [10] (setting [18]) it was 2.22. Besides, the cell count in test [10] (setting [19]) is 8600; in [10] (setting [20]) it was 10100. The results for the z-score in test [13] (setting [21]) and in test [13] (setting [22]) were -0.551 (inactive) and -0.888, respectively.
